The results in this text go back to PubChem BioAssay.

Activity calls are given as the source filed them. Unless noted, no rule for the calls is given here.

The subject of test [1] is Wnt5a (protein binding on small-molecule microarray). The test can be described thus: small molecules binding Wnt5a protein – biophysical, small-molecule microarray, 635/667 nm fluorescence, primary screen (AID 1142).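 Also: fluorescence read at 667 nm with signal to noise per printed feature.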 The note with it: 635 nm fluorescence, higher = more signal.
Test [2] in a line: ATP-based viability of Huh7 replicon cells – cell-based, CellTiter-Glo luminescence, basal, 48 h, cytotoxicity control for HCV replication inhibitor project, primary screen (AID 1143).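 Also: Huh7 hepatoma cells carrying a hepatitis C replication reporter with no stimulus; test concentration not given here.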 The following applies: higher = more signal, called active from +8 up or from −8 down. In general terms: In antiviral work, replicon cells carry a viral genome segment that copies itself.
The nature of test [3]: Pseudomonas biofilm growth suppression – PAO1 strain, BacTiter-Glo luminescence, LB-PBS, primary screen (AID 1144). The note with it: P. aeruginosa PAO1 biofilm, 12 h, higher = more signal.
A short description of test [4]: basal CRE-LacZ reporter activity in PC12 – cell-based, unstimulated, primary screen (AID 1145). The following applies: no forskolin, luminescence, 4.5 h, higher = more signal, called active from +8 up or from −8 down.
The nature of test [5]: forskolin-driven CRE-LacZ activity in PC12 – cell-based, CRE-LacZ reporter, forskolin-stimulated, primary screen (AID 1146).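 Also: PC12 cells with 6xCRE LacZ reporter stimulated by forskolin 10 µM; beta-galactosidase reporter signal reflecting CREB driven transcription.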 The note with it: luminescence, 4.5 h, higher = more signal, called active from +8 up or from −8 down.
For test [6], the target named is Streptavidin (Streptomyces avidinii) (UniProt P22629). The test can be described thus: compounds binding control protein streptavidin – biophysical, small-molecule microarray, 635/667 nm fluorescence, artefact control for SMM compound annotation, primary screen (AID 1147).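 Also: signal reflects streptavidin binding to arrayed compounds as a control protein.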 The following applies: higher = more signal.
Chain of Streptavidin (Streptomyces avidinii) (P22629 whole entry, looked up): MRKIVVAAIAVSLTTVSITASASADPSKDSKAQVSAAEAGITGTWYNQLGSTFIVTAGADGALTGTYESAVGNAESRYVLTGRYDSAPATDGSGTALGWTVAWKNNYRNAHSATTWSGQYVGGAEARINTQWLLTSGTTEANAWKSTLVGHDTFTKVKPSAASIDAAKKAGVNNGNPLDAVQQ
Test [7] can be described thus: probe aInhba binding on compound microarray – biochemical, small-molecule microarray, 635/667 nm fluorescence, primary screen (AID 1148).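 Also: score merges 667nm spot fluorescence with signal-to-noise for antibody binding to printed compounds.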 The following applies: higher = more signal.
Test [8] addresses Torsin-1A (Homo sapiens) (UniProt O14656). The test can be described thus: TOR1A wild-type binding on microarray – cell lysate, small-molecule microarray, lysate, 635/667 nm, primary screen (AID 1149). The following applies: COS7 hTOR1A-WT lysate, 635 nm fluorescence, higher = more signal.
The target is the same in test [9]. The test is described as follows: torsin A mutant lysate binding on microarrays – cell lysate, small-molecule microarray, COS7 lysate, 635/667 nm fluorescence, primary screen (AID 1150).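 Also: score pools 667 nm emission and signal to noise measuring lysate protein binding.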 The note with it: COS7 hTOR1A mutant lysate, 635 nm fluorescence, higher = more signal.
The subject of test [10] is Sonic hedgehog protein (Shh). The test is described as follows: Sonic hedgehog microarray binding compounds – biochemical, small-molecule microarray, 635/667 nm fluorescence, primary screen (AID 1151).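 Also: Shh protein binding to compounds spotted on small-molecule microarray slides; score combines spot fluorescence intensity with signal-to-noise across triplicate slides.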 The note with it: 635 nm fluorescence, higher = more signal.

Chain of Torsin-1A (Homo sapiens) (O14656 whole entry, looked up): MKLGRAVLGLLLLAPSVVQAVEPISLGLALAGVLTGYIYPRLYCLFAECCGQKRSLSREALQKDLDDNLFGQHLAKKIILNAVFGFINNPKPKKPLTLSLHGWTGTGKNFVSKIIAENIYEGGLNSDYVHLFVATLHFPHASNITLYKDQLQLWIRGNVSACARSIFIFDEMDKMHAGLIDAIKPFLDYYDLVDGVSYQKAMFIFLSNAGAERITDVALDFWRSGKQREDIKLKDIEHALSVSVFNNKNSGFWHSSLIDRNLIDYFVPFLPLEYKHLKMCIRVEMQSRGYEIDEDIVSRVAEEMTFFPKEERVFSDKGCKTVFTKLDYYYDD

With `COc1ccc([Si](C)(C)[C@@H]2[C@@H](CC(=O)N3CCC[C@H]3CO)O[C@]3(C(=O)N(Cc4cccc(I)c4)c4ccccc43)[C@H]2C)cc1`, the composite z-score in [1] is 0.557; in test [6], 0.168; in [7], -0.0582; in test [8], 1.36; in test [9], 0.789; in [10] it was 2.14. The z-score was -4.27 (inactive) in test [2], 0.452 (inactive) in test [3], 0.12 (inactive) in [4] and -0.845 (inactive) in test [5].

Take `CC(C)[C@@H](C(=O)O)n1cc(C2(O)CCCCC2)nn1`: the composite z-score was 0.265 in test [1]; 0.306 in test [6]; -0.101 in test [7]; -0.0244 in test [8]; 0.404 in [9]; 0.151 in test [10]. Moreover, the z-score in test [2] was -0.671 (inactive); in test [3] it was -0.78 (inactive); in [4] it was -0.23 (inactive); in test [5] it was -0.669 (inactive).

Consider `CO[C@H]1O[C@H](CO)[C@@H](OC(=O)Nc2cccc(F)c2)[C@H](OC(=O)Nc2ccccc2)[C@H]1OC(=O)Nc1ccccc1`, for which the composite z-score in test [1] was 0.701; in [6], -0.0985; in test [7], 0.226; in test [8], 1.28; in test [9] it was 0.616; in test [10], 1.61. The z-score is -4.58 (inactive) in test [2], -0.703 (inactive) in test [3], -0.0484 (inactive) in [4] and -1.22 (inactive) in test [5].

For the compound `O=C1O[C@@H](c2ccccc2)[C@@H](c2ccccc2)N2[C@@H](c3ccccc3OCCO)[C@]3(C(=O)Nc4ccccc43)[C@@H](C(=O)O)[C@H]12`, the composite z-score in test [1] is 0.205; in test [6], 1.38; in [7], -0.103; in test [8], 0.332; in test [9] it was 1.14; in [10], 0.0546. The z-score in test [2] is -0.99 (inactive); in [3], -0.0695 (inactive); in [4], 0.568 (inactive); in [5], 2.62 (inactive).

Turning to `COc1cc2c(cc1O)C(c1cccs1)N(Cc1ccc([N+](=O)[O-])o1)CC2` (stereo not given), the composite z-score is 0.207 in test [1]; 1.32 in test [6]; 0.167 in [7]; 0.426 in test [8]; -0.155 in test [9]; -0.951 in test [10]. The z-score in test [2] was -1.37 (inactive); in test [3], -0.371 (inactive); in test [4] it was 0.209 (inactive); in test [5], -0.543 (inactive).

`COc1cc(CO)cc(I)c1O[C@H]1C=C(C(=O)NCCO)C[C@@H](N(C(=O)c2cc3ccccc3oc2=O)C2CCCCCC2)[C@@H]1O`: the composite z-score was 0.021 in [1]; 0.0378 in test [6]; -0.157 in test [7]; -0.113 in test [8]; 0.347 in test [9]; 1.33 in test [10]. Besides, the z-score in test [2] was -2.46 (inactive); in test [3], -0.269 (inactive); in test [4] it was -0.153 (inactive); in [5] it was -0.94 (inactive).

`O=C1OCC=C[C@H]2OC34C=CCN(CCN5CCOCC5)C(=O)[C@H]3N(CCO)C(=O)[C@@H]4[C@@H]12` (stereo not given in full): the composite z-score in test [1] is -0.38; in test [6], -0.175; in test [7], -0.359; in test [8] it was -0.618; in test [9], -0.61; in [10] it was 1.93. Also, the z-score in [2] is -0.117 (inactive); in test [3], 1.82 (inactive); in test [4], 0.459 (inactive); in test [5] it was 0.168 (inactive).

Turning to `CCOC(=O)C[C@H]1[C@H](OC(=O)c2cc3ccccc3oc2=O)[C@@H](NC(=O)CC(C)C)c2cc(OCCCO)ccc2N1C(=O)c1ccccc1`, the composite z-score is 0.175 in [1]; 0.131 in test [6]; -0.0986 in test [7]; 0.272 in [8]; 0.205 in [9]; 0.595 in test [10]. The z-score in test [2] is -3.29 (inactive); in test [3], 1.25 (inactive); in [4], 10.4 (active); in [5], -1.37 (inactive).

For the compound `NCCCCCNC(=O)[C@H]1C[C@H]2C(=O)N[C@@H](Cc3ccccc3)C(=O)N2[C@H]1c1cccc(OCCO)c1`, the composite z-score in test [1] is -0.0768; in test [6], 0.951; in test [7] it was 0.205; in test [8], 0.5; in test [9], 0.71; in test [10], 0.102. For the same compound, the z-score in [2] was -0.535 (inactive); in test [3], -0.2 (inactive); in [4], 1.49 (inactive); in [5] it was -0.389 (inactive).

For the compound `O=C(CS)NCCCCCNC(=O)[C@H]1C[C@H]2C(=O)NCC(=O)N2[C@H]1c1cccc(OCCO)c1`, the composite z-score in [1] was -0.341; in test [6] it was -1.05; in test [7] it was -0.217; in test [8], -0.181; in test [9], -0.0418; in [10] it was 0.27. The z-score was -0.466 (inactive) in [2], -0.218 (inactive) in test [3], -1.48 (inactive) in [4] and 0.0277 (inactive) in test [5].

In the case of `CCCCN1CC=CC23O[C@@H]4C=CCCOC(=O)C4[C@H]2C(=O)N(CCCCCO)[C@@H]3C1=O` (stereo not given in full), the composite z-score is -0.276 in test [1]; -0.525 in test [6]; -0.233 in [7]; 0.226 in test [8]; 0.735 in test [9]; -0.198 in test [10]. Further, the z-score in [2] was 0.342 (inactive); in [3] it was -0.0153 (inactive); in test [4], 0.199 (inactive); in [5], 0.794 (inactive).

Regarding `COc1ccc(C(=O)Nc2cccc(CN3C(=O)[C@]4(O[C@H](CCn5cc(CCO)nn5)[C@@H]([Si](C)(C)c5ccc(OC)cc5)[C@@H]4C)c4ccccc43)c2)cc1`, the composite z-score in test [1] is 0.224; in test [6] it was 0.38; in test [7] it was -0.0963; in [8], 0.188; in test [9] it was 0.359; in [10], 1.21. The z-score in test [2] was -7.97 (inactive); in test [3], -0.0511 (inactive); in [4], 0.963 (inactive); in [5], -1.52 (inactive).

Consider `COCCOC(=O)N1C(=O)[C@@]2(c3cc(C#CC4(O)CCCCCC4)ccc31)[C@H](C(=O)Nc1nc3ccccc3s1)[C@H]1C(=O)O[C@H](c3ccccc3)[C@H](c3ccccc3)N1[C@@H]2c1ccc(OCCO)cc1`, for which the composite z-score is 0.564 in [1]; 0.587 in test [6]; 0.366 in test [7]; 0.669 in test [8]; 0.849 in [9]; 1.42 in test [10]. In addition, the z-score was -3.02 (inactive) in test [2], -1.1 (inactive) in test [3], -0.748 (inactive) in test [4] and 1.65 (inactive) in test [5].

`CC(C)CNC(=O)[C@@]1(Cc2ccccc2I)c2ccccc2C(=O)N(Cc2ccccc2C(F)(F)F)[C@H]1c1ccc(CO)cc1`: the composite z-score is -0.0971 in test [1]; -0.198 in [6]; -0.128 in [7]; -0.177 in [8]; -0.185 in test [9]; -0.197 in test [10]. Also, the z-score is 0.0523 (inactive) in test [2], 0.0415 (inactive) in test [3], -0.295 (inactive) in test [4] and 1.04 (inactive) in test [5].

On to `Cc1ccc(S[C@]2(C(=O)NCC(C)C)CC(=O)N(Cc3cc(C(F)(F)F)cc(C(F)(F)F)c3)[C@@H]2c2ccc(CO)cc2)cc1`, for which the composite z-score in test [1] was 0.226; in test [6], -0.342; in test [7], 0.652; in [8], 0.234; in test [9], 0.118; in test [10], 0.391. In addition, the z-score in test [2] is 0.52 (inactive); in [3] it was -0.846 (inactive); in test [4], -0.0781 (inactive); in test [5], 1.02 (inactive).
